# Among all 52,000 compounds or so, about 1,700 (3.3%) were called active. No stated cut-off is given here; in the data, active means survival mostly below about 52% (no sharp cut-off); inactive means mostly above about 56%. The entries come from a sample that favours actives as a whole.
# Tested on: Wild type
# Assay: growth inhibition of S. aureus wild type versus tarO mutant, primary screen, teichoic acid synthesis inhibitors, RN4220, OD600 (AID 463173)
# Details: S. aureus RN4220 wild type/DeltatarO growth, OD600, 18 h, stronger effect = lower value, screened at 18.75 µg/mL (by protocol)
row,Structure (SMILES),survival
1,COc1ccc2nc(SCC(O)c3cccc(Br)c3)[nH]c2c1 (stereo not given),84% (inactive)
2,CCCSCCCNC(=O)C1CCN(c2nc3ccccc3nc2C(F)(F)F)CC1,-3% (active)
3,CC(=O)c1cccc(NC(=O)CCCSc2nc(-c3ccco3)cc(C(F)(F)F)n2)c1,52% (inactive)
4,Cc1ccc2nc(-c3ccncc3)c(Nc3ccccc3C)n2c1,101% (inactive)
5,CCCCN(C)CC(O)Cn1cc(/C=C/C(=O)c2ccc(Br)cc2)c2ccccc21 (stereo not given),15% (active)
6,COCCCNC(=O)C1CCN(c2ncnc3c2nc2n3CCCCC2)CC1,89% (inactive)
7,O=C(Nc1ccc(N2CCN(c3ccc(F)cc3)CC2)c(C(=O)O)c1)c1ccccc1F,76% (inactive)
8,CCN(c1ccccc1)S(=O)(=O)c1ccc(NC(=O)c2nc(SC)ncc2Cl)cc1,88% (inactive)
9,O=C(NCc1ccccc1Cl)c1ccc(NC(=O)N2CCSc3ccccc32)cc1,67% (inactive)
10,Cc1ccc(Cl)cc1-n1c(SCC(=O)NCc2ccccc2)nc2n[nH]c(C)c2c1=N,72% (inactive)
11,COc1ccc(Br)cc1[C@@H]1Nc2ccc(C(=O)O)cc2[C@@H]2C=CC[C@@H]21,65% (inactive)
12,CCN(c1ccccc1)S(=O)(=O)c1ccc(NC(=O)c2nc(SC(C)C)ncc2Cl)cc1,81% (inactive)
13,O=C(CSC1=Nc2ccccc2C2=NC(CC(=O)NC3CCCCC3)C(=O)N12)Nc1ccc(F)cc1 (stereo not given),71% (inactive)
14,CCOc1ccc(-c2cn3c(n2)sc2cc(C(=O)NCCCc4ccccc4)ccc23)cc1,96% (inactive)
15,CC(Oc1ccc(F)cc1)C(=O)Nc1nc(-c2ccc(F)cc2)ns1 (stereo not given),-1% (active)
16,Cc1ccc2nc(SCc3nc(-c4ccc(Cl)cc4)no3)[nH]c2c1,-4% (active)
17,CCCCOc1ccc(Cn2c(=O)sc3ccccc32)cc1,-4% (active)
18,Cc1c(C(=O)NCc2ccccc2Cl)sc2nc[nH]c(=O)c12,82% (inactive)
19,COc1ccc(N2CCN(S(=O)(=O)c3cc(Br)cc4c3N(C(=O)C3CC3)CC4)CC2)cc1,90% (inactive)
20,Cc1ccc(C(=O)c2cn(Cc3ccc(Cl)cc3)c3nc(C)ccc3c2=O)cc1,53% (inactive)
21,CCc1ccc(NC(=O)c2cnc3sc(N4CCCC4)nn3c2=O)cc1,85% (inactive)
22,Cc1ccc(C(=O)Nc2c(C)nc3ccccn3c2=O)cc1,88% (inactive)
23,COc1ccc(CNC(=O)c2ccc3c(c2)NC(=O)C(CS(=O)(=O)Cc2ccccc2Cl)N3)cc1 (stereo not given),49% (inactive)
24,O=C(CCn1c(=O)c2sccc2n(Cc2ccc(F)cc2Cl)c1=O)NCc1ccc2c(c1)OCO2,92% (inactive)

row,Structure (SMILES),survival
1,O=C(NC1CCCC1)c1ccc(CSc2nc3cccnc3n2Cc2ccc(F)cc2)cc1,45% (inactive)
2,COc1cc(NC(=O)CSc2ncc3c(n2)-c2ccc(Cl)cc2N(Cc2ccccc2)S3(=O)=O)cc(OC)c1,65% (inactive)
3,O=C(c1cc2c(Cl)nc3ccccc3c2s1)N1CCCCC1,58% (inactive)
4,CC(C)c1ccc(NS(=O)(=O)c2ccc3[nH]cc(C(=O)NC4CCCC4)c(=O)c3c2)cc1,7% (active)
5,CC(C)c1ccc(NC(=O)CN2C(=O)CSc3ccc(S(=O)(=O)N4CCCC4)cc32)cc1,91% (inactive)
6,CCOc1ccc(CNS(=O)(=O)c2ccc3c(c2)CC(C)N3C(C)=O)cc1OC (stereo not given),70% (inactive)
7,O=S(=O)(c1ccccc1)c1nc(-c2ccc(F)cc2)oc1N1CCOCC1,73% (inactive)
8,Cc1ccc(CNC(=O)CN(C)S(=O)(=O)c2ccc3c(c2)c(=O)n(C)c(=O)n3C)cc1,84% (inactive)
9,CCc1cccc(NC(=O)CSc2ncc3c(n2)-c2cc(Cl)ccc2N(C)S3(=O)=O)c1,65% (inactive)
10,CCOc1ccc(/C=C/c2nc(C#N)c(N3CCN(c4ccc(OC)cc4)CC3)o2)cc1,84% (inactive)
11,CCc1ccc(NC(=O)CN(c2cc(C)cc(C)c2)S(=O)(=O)c2c(C)[nH]c(=O)[nH]c2=O)cc1,68% (inactive)
12,O=C(Nc1ccc(C(F)(F)F)cc1)C(Cc1ccccc1)n1cccc1 (stereo not given),-2% (active)
13,CCN(CC)c1ccc(NC(=O)c2sc3ccccc3c2Cl)cc1,15% (active)
14,COc1cc(NS(=O)(=O)c2cc(Br)cc3c2N(C(C)=O)C(C)C3)cc(OC)c1 (stereo not given),-3% (active)
15,Clc1ccc(CCNc2nc3ccccc3c3nc(-c4ccccc4)nn23)cc1,38% (inactive)
16,O=C1c2ccccc2C(=O)N1COc1cccc2cccnc12,101% (inactive)
17,CC(C)(C)OC(=O)N1CCC(c2c(C(=O)NCCN3CCOCC3)cnn2-c2ccc(F)cc2)CC1,89% (inactive)
18,O=C(COCc1cc(-c2ccc(F)cc2)on1)Nc1cccc(Cl)c1Cl,64% (inactive)
19,CC(C(=O)N1CCCCC1)N1CCC(N2CCCCC2)CC1 (stereo not given),93% (inactive)
20,COc1ccc(OC)c(CNCc2c(C(=O)O)n(Cc3cccc(F)c3)c3cc(OC)ccc23)c1,-3% (active)
21,COc1cccc(CNC(=O)c2cc(-c3ccc(Cl)cc3)n[nH]2)c1,136% (inactive)
22,COCCNC(=O)CCCn1c(SCC(=O)Nc2ccc(F)cc2)nc2c(sc3ccccc32)c1=O,103% (inactive)
23,Oc1c(C(c2ccccc2)N2CCOCC2)sc2nc(-c3ccco3)nn12 (stereo not given),88% (inactive)
24,COc1cccc(C2C=C(c3ccccc3)Nc3c(C(=O)Nc4ccccc4)cnn32)c1OC (stereo not given),64% (inactive)

row,Structure (SMILES),survival
1,O=C1CCSC2(C(=O)N(Cc3ccc(F)cc3)c3ccccc32)N1c1cccc(F)c1 (stereo not given),74% (inactive)
2,CCOc1ccc(C(=O)NCCS(=O)(=O)N2CCN(c3ccccc3F)CC2)cc1OCC,102% (inactive)
3,CCCCc1c(C)nc2c(-c3ccc(OC)cc3)c(C)[nH]n2c1=O,12% (active)
4,CC(C)OCCCn1c(SCc2ccccc2C#N)nc2c(sc3ccccc32)c1=O,76% (inactive)
5,CCCCN(C)CC(O)Cn1cc(/C=C/C(=O)c2ccc(OC)c(OC)c2)c2ccccc21 (stereo not given),87% (inactive)
6,CSc1ncc(C(=O)NCc2cccc(F)c2)c(-c2ccccc2)n1,82% (inactive)
7,CC1CCCCN1c1c(S(=O)(=O)c2ccc(Cl)cc2)cnc2ccccc12 (stereo not given),3% (active)
8,Cc1ccc(-c2nc3ncccc3o2)cc1NC(=O)COc1ccc(C(C)C)cc1,11% (active)
9,Cc1ccc(Cl)cc1N1CCN(CCNC(=O)Nc2ccccc2Cl)CC1,98% (inactive)
10,CC(=O)Nc1ccc(NC(=O)c2cc3c(=O)n(Cc4cccnc4)ccc3nc2C)cc1,65% (inactive)
11,Cc1cccc(OCCCC(=O)Nc2sc3c(c2C(N)=O)CCC(C)C3)c1 (stereo not given),88% (inactive)
12,Cc1ccc(-c2c3c(=O)n(C)c(=O)n(C)c3c3n2-c2ccccc2NC3c2ccc(C)cc2O)cc1 (stereo not given),-8% (active)
13,CCCCCn1c(-c2cccc(C)c2)nc2ccccc21,11% (active)
14,Clc1ccc(-c2nc3ccccn3c2Nc2ccc3c(c2)OCCO3)s1,79% (inactive)
15,CC1=C(C(=O)Nc2cccc(C)c2C)C2(CCCCC2)OC1=O,74% (inactive)
16,Cc1nn(Cc2ccccc2)c(C)c1NC(=O)c1cc(C(C)C)on1,77% (inactive)
17,Cc1c(C(=O)N2CCC(C)CC2)c(S(=O)(=O)NCc2ccc(Br)cc2)c(C)n1C,80% (inactive)
18,O=C(CSc1nc(-c2ccco2)nc2cc(=O)[nH]n12)Nc1ccc(F)cc1,65% (inactive)
19,CCCN(CCC)CCNC(=O)c1cc2c(-c3ccc(Cl)cc3)nn(C)c2s1,81% (inactive)
20,CC1CCCN(S(=O)(=O)c2ccc(N)cc2)C1 (stereo not given),109% (inactive)
21,Cc1nn2c(-c3cccc(NC(=O)c4ccc(Cl)cc4)c3)nnc2c2ccccc12,113% (inactive)
22,COc1cc2c(c(OC)c1)C(c1cccc(F)c1F)CC(=O)N2 (stereo not given),82% (inactive)
23,Cc1cc(Br)ccc1NC(=O)CSc1c2c(nc3ccccc13)CCC2,75% (inactive)
24,CC(=O)Nc1ccc(NC(=O)CCNS(=O)(=O)c2cccc3nsnc23)cc1,89% (inactive)

row,Structure (SMILES),survival
1,CCOC(=O)c1c(NC(=O)c2ccc(F)cc2)sc2c1CCC(CC)C2 (stereo not given),3% (active)
2,COc1cc(C2c3c(-c4cc(C)ccc4O)n[nH]c3C(=O)N2Cc2ccco2)cc(OC)c1OC (stereo not given),73% (inactive)
3,Cc1c2cnn(-c3ccccc3)c(=O)c2c(C)n1C(C)C(=O)NCc1cccc(Br)c1 (stereo not given),71% (inactive)
4,Oc1cccc2c1NCCC2,113% (inactive)
5,COC(=O)c1scc(-c2ccc(C)cc2)c1S(=O)(=O)N1CCN(c2ccc(F)cc2)CC1,-6% (active)
6,Cc1ccc(NC(=O)CN2C(=O)C(c3ccc(F)cc3)=NC2(C)C)c(C)c1,85% (inactive)
7,COc1ccc(CNC(=O)c2cc3sccc3n2C)cc1,67% (inactive)
8,COc1cc2ccccc2cc1C(=O)Nc1ccc2oc(-c3cccc(C)c3)nc2c1,6% (active)
9,O=c1cc(-c2ccccc2)nc(SCc2nc(-c3cccc(C(F)(F)F)c3)no2)[nH]1,83% (inactive)
10,CCOc1cc(C2c3c(-c4ccccc4O)n[nH]c3C(=O)N2Cc2cccnc2)ccc1O (stereo not given),89% (inactive)
11,COc1ccccc1NC(=O)C1CCN(C(=O)c2ccccc2)CC1,94% (inactive)
12,CCCC(=O)NCC(c1ccc2c(c1)OCO2)N1CCN(c2ccccc2)CC1 (stereo not given),92% (inactive)
13,Cc1ccc(C(=O)n2nc(C)c(S(=O)(=O)N3CCOCC3)c2C)cc1,85% (inactive)
14,CCCCCNC(=O)CCCCCn1c(=O)[nH]c2ccsc2c1=O,62% (inactive)
15,O=S(=O)(c1ccc(Nc2ccc(-c3ccccc3)nn2)cc1)N1CCCC1,104% (inactive)
16,Cc1ccc(NC(=O)Cn2c(=O)n(CCC(C)C)c(=O)c3cccnc32)cc1C,90% (inactive)
17,CCCn1cc(S(=O)(=O)c2ccccc2)c(=O)c2cc(F)c(N3CCCC(C)C3)cc21 (stereo not given),71% (inactive)
18,CCOc1ccc(NC(=O)CCc2c(C)nc3cc(-c4ccccc4OC)nn3c2C)cc1,76% (inactive)
19,CCc1cccc(NC(=O)C2CCN(S(=O)(=O)c3cccc(-c4noc(C)n4)c3)CC2)c1,80% (inactive)
20,Fc1ccc(-c2noc3ncnc(NCc4cccc(Cl)c4)c23)cc1,55% (inactive)
21,Cc1ccc(OCCCC(=O)Nc2sc3c(c2C(N)=O)CCCC3)cc1,57% (inactive)
22,CC(C)CC(=O)NCC(c1ccc2c(c1)OCO2)N1CCN(c2ccccc2F)CC1 (stereo not given),76% (inactive)
23,CC(OC(=O)c1cc2sccc2n1C)C(=O)NCC1CCCO1 (stereo not given),107% (inactive)

# — PubChem BioAssay AID463173 (ICCB-Longwood Screening Facility, Harvard Medical School, 2010)
